The list is not random: actives were taken first. Their share in the collection is about 2.5%.
UBC9 SUMO inh = SUMOylation inhibition | P63279 | HTRF SUMOylation assay, SAE1/SAE2 + UBC9, in vitro | inhibition, % at 35 µM | hit rate 0.36% among 290,000 | AID 2006; in the data active means inhibition above about 50%, passing the limit was not always enough; inconclusive means no clear call, values can overlap the other calls
M18AAP inhibitor = PfM18AAP enzyme inhibition | recombinant PfM18AAP, H-Glu-NHMec fluorogenic cleavage | hit rate 1.2% among 290,000 | inhibition, % at 7.35 µM | AID 1822;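 active means inhibition above the campaign mean inhibition over all tested compounds plus 3 SD, cut at about 28% in these data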;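 further: 0% = plate median of test compound wells and 100% = 2 mM ZnCl2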
PHOSPHO1 inh = PHOSPHO1 (human) inhibition | recombinant PHOSPHO1, absorbance phosphatase assay | inhibition, % at 13.3 µM | hit rate 1.1% among 290,000 | AID 1565 | Q8TCT1; in the data active means inhibition above about 60%
HDAC3 inh = human HDAC3 inhibition; AID 2718; O15379; hit rate 0.15% among 320,000; recombinant HDAC3, fluorogenic peptide/trypsin coupled, fluorescence; inhibition, % at 8.3 µM; in the data active means inhibition above about 26%, passing the limit was not always enough; inconclusive means no clear call, values can overlap the other calls
p97 inhibitor = human p97 ATPase inhibition | P55072 | inhibition, % at 8 µM | hit rate 0.42% among 220,000 | AID 1481 | recombinant p97 ATPase, Kinase-Glo ATP luminescence, 3 h; in the data active means inhibition above about 15%;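 further: 0% = DMSO vehicle and 100% = wells lacking enzyme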
G6PDH counter = L. mesenteroides G6PDH inhibition counter-screen. hit rate 0.12% among 200,000. Purified L. mesenteroides G6PDH, diaphorase/resazurin coupled fluorescence, 45 min. inhibition, % at 5 µM. AID 1020; in the data active means inhibition above about 50%
p97 confirm = confirmation of human p97 ATPase inhibitors; hit rate 44% among 760; recombinant p97 ATPase, Kinase-Glo ATP luminescence; inhibition, % at 8 µM; shares compounds with p97 inhibitor; AID 1517;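 active means percent inhibition of p97 ATPase above a set limit, the primary screen's mean plus 3 SD, cut at about 15% in these data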;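 further: 0% = DMSO wells and 100% = wells lacking p97 protein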
Active calls of the source: *; ? = inconclusive; nt = no result shown.

SMILES	UBC9 SUMO inh	M18AAP inhibitor	PHOSPHO1 inh	HDAC3 inh	p97 inhibitor	G6PDH counter	p97 confirm
Cc1ccc(NC(=S)N2CCCC(O)C2)cc1 (centres undefined)	5	-5	8	6	60*	4	2
COCC(=O)N(CCc1ccc(OC)c(OC)c1)Cc1nc2ccccc2c(=O)[nH]1	25	-6	-12	2	16*	6	8
CN(C)/C=C/c1c([N+](=O)[O-])c2ccc(O)cc2n1-c1ccccc1	13	11	6	7	26*	nt	12
Cc1cccc(NC(=O)c2cc(-c3cccnc3)nc3c(C)cccc23)n1	0	-1	-21	5	nt	nt	nt
NS(=O)(=O)c1ccc(CCNC(=O)c2cc([N+](=O)[O-])ccc2N2CCCCC2)cc1	13	-8	20	1	nt	nt	nt
COc1ccc(-c2csc(N(Cc3ccco3)C(=O)c3cccs3)n2)cc1	-10	8	4	2	39*	nt	16*
O=C(O)c1c(Cl)nc2ccccn12	14	-8	8	0	-1	4	nt
CC(NC(=O)C1CCC(CNc2c(N3CCCCC3)c(=O)c2=O)CC1)c1ccccc1 (centres undefined)	22	-1	27	-10	2	nt	nt
Cc1cc(O)c(C=O)c2c1C(=O)Oc1c(CO)c(O)c3c(c1O2)C(O)OC3=O (centres undefined)	96*	14	44	4	64*	21	24*
COc1cc(/C=C2/CC/C(=C/c3ccc(O)c(OC)c3)C2=O)ccc1O	21	9	12	3	35*	nt	17*
Cc1ccc(OCCn2cnc3c2c(=O)n(C)c(=O)n3C)cc1	-2	-1	23	1	nt	nt	nt
O=C(Nc1ccncc1)c1cccc(S(=O)(=O)N2CCOCC2)c1	nt	nt	nt	0	nt	nt	nt
CN(C)C=NC(=O)c1cn(-c2ccc(F)cc2)c(=O)c2ccccc12	1	-3	28	7	16*	14	2
CCS(=O)(=O)Nc1c(C(=O)O)[nH]c2ccccc12	39	-8	18	-36	20*	6	6
COc1cc(OC)cc(C(=O)N[C@H](C(=O)NC2CCCc3ccccc32)C(C)C)c1 (some centres undefined)	nt	nt	nt	-3	nt	nt	nt
CC1(C)Cc2c(cnn2-c2ccc(F)cc2)C(NC(=O)c2cnccn2)C1 (centres undefined)	-13	-1	-41	-1	nt	nt	nt
NNC(=O)CP(=O)(c1ccccc1)c1ccccc1	nt	nt	nt	2	nt	nt	nt
O=C1CC(N2CCN(S(=O)(=O)c3ccccc3F)CC2)C(=O)N1c1ccccc1Cl (centres undefined)	nt	nt	nt	0	nt	nt	nt
O=C(CSc1nc2ccc([N+](=O)[O-])cc2s1)c1ccc2ccccc2c1	20	-14	20	nt	17*	nt	8
Cc1nc(NC(=O)c2ccccc2)sc1-c1csc(Nc2ccc(C(=O)O)cc2)n1	41	-2	-15	nt	15*	nt	15*
CCOC(=O)c1sc(NC(=O)c2c(C)nn(Cc3ccccc3)c2C)cc1C	-15	-1	0	22	20*	-26	6
COc1cc(C(=O)OCC(=O)NC2CCCCC2)cc(OC)c1OC	nt	nt	nt	-3	nt	nt	nt
Cc1cc(OCC(=O)Nc2cccnc2)c2c(C)cc(=O)oc2c1	27	-5	38	-23	nt	nt	nt
CCOc1ccc(NC(=O)CSc2nc(=O)n(CCCN3CCOCC3)c3c2CCC3)cc1	nt	nt	nt	3	nt	nt	nt
S=c1[nH]nc(C2CC2c2ccc(Cl)cc2)n1-c1ccc(Cl)cc1 (centres undefined)	-10	11	14	-7	-1	11	nt
SMILES	UBC9 SUMO inh	M18AAP inhibitor	PHOSPHO1 inh	HDAC3 inh	p97 inhibitor	G6PDH counter	p97 confirm
CCC(=Nc1ccc(N)cc1)C1=C(O)C(C(=O)OC)C(C)(C)CC1=O (centres undefined)	36	8	-5	nt	15*	5	4
O=C(NCC(=O)N(c1ccc(F)cc1)C(C(=O)NC1CCCC1)c1cccnc1)c1cccs1 (centres undefined)	14	7	45	-7	-5	6	nt
CC(Sc1nccn1C)C(=O)c1c(N)n(C)c(=O)n(C)c1=O (centres undefined)	nt	nt	nt	7	nt	nt	nt
CC(O)CNc1ccc([N+](=O)[O-])cc1S(=O)(=O)N1CCOCC1 (centres undefined)	16	4	43	-10	8	2	nt
COc1cc(/C=C2\COC/C(=C\c3ccc(O)c(OC)c3)C2=O)ccc1O	-5	11	-32	1	15*	nt	14
N=C(N)c1ccc(Cl)cc1	5	2	22	-1	4	10	nt
O=C1C(Cc2ccc3[nH]ccc3c2)NC(=S)N1c1ccccc1 (centres undefined)	15	-14	16	6	5	nt	nt
CCCC(c1nnnn1CCOC)N(Cc1cc2cc(C)c(C)cc2[nH]c1=O)CC1CCCO1 (centres undefined)	2	0	4	-1	1	-4	nt
CC1=NN(c2nc(-c3ccc(Cl)cc3)cs2)C(=O)C1	47	-2	32	-3	16*	1	7
COc1cc(/C=C2/SC(=Nc3ccc(O)cc3)NC2=O)ccc1O	17	11	55	0	25*	nt	31*
CCCCc1ccc(NC(=S)N2CCCC2)cc1	0	6	42	3	nt	nt	nt
C=CCn1c(SCC(=O)NCc2ccco2)nc2ccccc2c1=O	9	8	17	-3	15*	-1	8
CCC(C)(CC(=O)Nc1nccs1)c1ccccc1 (centres undefined)	13	-2	27	1	nt	nt	nt
O=C(Oc1ccccc1C(=O)Nc1ccccc1)c1ccccc1Br	-3	15	-3	-1	23*	7	30*
C=CCN(C(=O)c1csnn1)C(C(=O)NC1CCCC1)c1ccc(F)cc1 (centres undefined)	4	-5	37	1	nt	nt	nt
c1coc(-c2nc(-c3ccco3)c(-c3ccco3)nc2-c2ccco2)c1	?	60*	68*	4	40*	21	9
COc1cc(CN2CCc3ccccc3C2)ccc1O	9	-7	6	0	5	nt	nt
COc1ccc(Cl)cc1NC(=O)CC(C)=O	-7	-4	2	0	17*	12	9
O=C1/C(=C/c2c[nH]c3ccccc23)CCC/C1=C\c1c[nH]c2ccccc12	6	13	-2	8	29*	17	23*
